Records with an inconclusive call do not appear. Active and inactive are the calls of the source. Unless noted, calls come from the whole dose curve; as a rule, active = well fitted curve in the direction sought with a large enough effect; inconclusive = small, poorly fitted or top-dose-only effect, or another doubt; inactive = no such curve, though single readings can be large; an effect the other way counts as inactive or inconclusive.
Tests used:
[1] = Cytometric Cell-Based qHTS for Inhibitors of the mTORC1 Signaling Pathway in MEF (Tsc2-/-, p53-/-) Cells (AID 2660);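 note: percent of cells above a phospho-rpS6 to PI ratio cutoff in each well; series mostly up to about 38 µM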
Outline: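 Percent of cells positive for normalized phospho-S6 staining is reported, with the cutoff set from rapamycin (7.5 nM) versus DMSO wells. Tsc2-/-, p53-/- MEFs received compound for 24 hrs.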

[2] = High Content Imaging Cell-Based qHTS for Inhibitors of the mTORC1 Signaling Pathway in MEF (Tsc2-/-, p53-/-) Cells (AID 2666);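 note: percent of cells scored positive for phospho-rpS6 Ser235/236 immunostaining by imaging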
Outline: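 Phospho-rpS6 (Ser235/236) immunofluorescence, normalized and scored as % positive cells using rapamycin and DMSO controls, was read in empty-vector Tsc2-/-, p53-/- MEFs after 24 h compound exposure at 37 C; propidium iodide counted cells.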

[3] = Cytometry Cell-Based qHTS for Inhibitors of the mTORC1 Signaling Pathway in MEF cells (AID 2668);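 note: Tsc2-/- p53-/- mouse embryonic fibroblasts stably re-expressing wild-type Tsc2; percent cells positive for phospho-rpS6 Ser235/236 relative to propidium iodide stain; series mostly up to about 38 µM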
Outline: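 Pathway inhibition in WT Tsc2-rescued Tsc2-/-, p53-/- MEFs is measured as the Alexa-488 phospho-rpS6 to propidium iodide intensity ratio after 24 hrs of compound at 37 degree Celsius. PI-stained cell number gives viability.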

[4] = Validation screen for small molecules that induce DNA re-replication in MCF 10A normal breast cells (AID 463097); note: nearly all actives have a fitted effect of over 60% in size
Outline: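 DNA re-replication was detected as a rise in nuclei with elevated Hoechst fluorescence after a 48 hr compound exposure of MCF 10A cells at 37 C.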

[5] = biological target: DNA polymerase III PolC-type (Bacillus subtilis (strain 168)) (UniProt P13267); assay: qHTS Validation Assay for the Inhibitors of DNA Replication in Gram-Positive Bacteria (AID 485295);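 note: reconstituted holoenzyme with PolC plus beta clamp SSB and primase; PicoGreen fluorescence of double-stranded DNA made on primed circular M13 template; series mostly up to about 57 µM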
Sequence of DNA polymerase III PolC-type (Bacillus subtilis (strain 168)) (P13267 whole entry, looked up): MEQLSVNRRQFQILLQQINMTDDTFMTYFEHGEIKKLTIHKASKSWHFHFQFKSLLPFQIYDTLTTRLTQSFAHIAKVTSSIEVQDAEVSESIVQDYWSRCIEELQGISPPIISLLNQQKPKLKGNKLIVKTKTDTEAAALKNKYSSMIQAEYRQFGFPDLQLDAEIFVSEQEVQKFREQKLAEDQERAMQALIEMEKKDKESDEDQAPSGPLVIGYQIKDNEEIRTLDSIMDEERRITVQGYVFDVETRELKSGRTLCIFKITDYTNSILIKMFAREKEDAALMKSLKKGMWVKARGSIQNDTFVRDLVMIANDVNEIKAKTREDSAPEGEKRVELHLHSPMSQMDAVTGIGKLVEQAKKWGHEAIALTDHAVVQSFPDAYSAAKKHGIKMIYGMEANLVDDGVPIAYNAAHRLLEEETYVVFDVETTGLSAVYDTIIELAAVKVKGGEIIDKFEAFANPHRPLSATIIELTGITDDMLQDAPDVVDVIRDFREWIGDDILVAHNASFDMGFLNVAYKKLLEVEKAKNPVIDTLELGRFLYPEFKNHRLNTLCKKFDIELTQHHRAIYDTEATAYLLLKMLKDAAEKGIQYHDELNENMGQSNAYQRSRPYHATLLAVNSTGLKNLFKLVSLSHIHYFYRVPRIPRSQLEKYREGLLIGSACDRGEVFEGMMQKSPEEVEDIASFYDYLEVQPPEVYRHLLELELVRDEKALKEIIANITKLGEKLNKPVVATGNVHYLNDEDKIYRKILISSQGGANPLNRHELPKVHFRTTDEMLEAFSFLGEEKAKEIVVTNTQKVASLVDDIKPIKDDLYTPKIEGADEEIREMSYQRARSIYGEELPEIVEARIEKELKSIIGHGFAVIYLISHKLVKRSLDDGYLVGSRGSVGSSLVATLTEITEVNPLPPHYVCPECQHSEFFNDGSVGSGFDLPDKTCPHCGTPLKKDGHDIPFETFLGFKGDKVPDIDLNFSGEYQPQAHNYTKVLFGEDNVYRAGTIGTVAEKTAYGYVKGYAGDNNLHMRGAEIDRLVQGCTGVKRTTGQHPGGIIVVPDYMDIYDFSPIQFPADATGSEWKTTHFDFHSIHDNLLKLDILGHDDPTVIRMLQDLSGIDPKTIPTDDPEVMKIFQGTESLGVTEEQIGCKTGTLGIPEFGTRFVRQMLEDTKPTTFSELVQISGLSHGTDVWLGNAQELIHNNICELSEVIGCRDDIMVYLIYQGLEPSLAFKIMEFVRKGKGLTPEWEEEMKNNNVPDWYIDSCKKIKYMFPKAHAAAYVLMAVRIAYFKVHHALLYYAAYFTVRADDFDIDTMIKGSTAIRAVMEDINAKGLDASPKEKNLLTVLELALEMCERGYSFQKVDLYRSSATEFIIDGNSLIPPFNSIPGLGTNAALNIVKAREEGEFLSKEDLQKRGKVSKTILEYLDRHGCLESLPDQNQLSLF
Outline: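 Primed replication of single-stranded M13Gori by a four-protein B. subtilis holoenzyme is measured at room temperature. Double-stranded product is quantified by PicoGreen fluorescence after an EDTA stop; inhibition is scaled between DMSO and EDTA controls.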

[6] = qHTS Validation Assay to Find Inhibitors of Chronic Active B-Cell Receptor Signaling (AID 485345; active = well fitted curve in the direction sought with a large enough effect in the main read-out, with a control signal flat, not every such curve was filed as active)
Outline: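 TMD8 ABC-DLBCL cells stably carrying doxycycline-inducible IkappaBalpha–green luciferase fusion plus unfused red luciferase; compounds 46 uM to 3 nM, 4 h at 37C with doxycycline. Corrected green/red luminescence ratio normalized to 10 uM MG-132 and basal cell wells; curves fitted.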

[7] = biological target: Beta-2 adrenergic receptor (Homo sapiens) (UniProt P07550); assay: qHTS validation assay of beta-arrestin-biased ligands of beta2-adrenergic receptor (AID 485366)
Sequence of Beta-2 adrenergic receptor (Homo sapiens) (P07550 whole entry, looked up): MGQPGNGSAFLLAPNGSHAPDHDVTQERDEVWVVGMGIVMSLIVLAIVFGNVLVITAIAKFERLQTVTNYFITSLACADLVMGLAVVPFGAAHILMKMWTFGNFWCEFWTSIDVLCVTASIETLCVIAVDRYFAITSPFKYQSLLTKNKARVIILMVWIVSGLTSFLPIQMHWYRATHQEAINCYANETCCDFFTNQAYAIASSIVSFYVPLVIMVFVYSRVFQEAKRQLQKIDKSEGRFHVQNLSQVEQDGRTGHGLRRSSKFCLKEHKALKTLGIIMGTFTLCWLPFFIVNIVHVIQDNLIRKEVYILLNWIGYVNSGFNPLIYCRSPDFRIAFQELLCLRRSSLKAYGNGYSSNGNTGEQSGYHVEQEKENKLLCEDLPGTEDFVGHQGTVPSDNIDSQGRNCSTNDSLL
Outline: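 Luminescence from a tTA-responsive luciferase, induced when recombinant beta-arrestin is recruited to recombinant beta2-AR, served as the agonism signal. Cells were exposed to compound for 18 hr at 37 degrees C; titrations spanned up to 46 microM.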

[8] = biological target: ATP-dependent 6-phosphofructokinase (Trypanosoma brucei brucei) (UniProt O15648); assay: qHTS Validation Assay to Find Inhibitors of T. brucei phosphofructokinase (AID 485368); settings: outcome: dose series up to 57.5 µM
Sequence of ATP-dependent 6-phosphofructokinase (Trypanosoma brucei brucei) (O15648 whole entry, looked up): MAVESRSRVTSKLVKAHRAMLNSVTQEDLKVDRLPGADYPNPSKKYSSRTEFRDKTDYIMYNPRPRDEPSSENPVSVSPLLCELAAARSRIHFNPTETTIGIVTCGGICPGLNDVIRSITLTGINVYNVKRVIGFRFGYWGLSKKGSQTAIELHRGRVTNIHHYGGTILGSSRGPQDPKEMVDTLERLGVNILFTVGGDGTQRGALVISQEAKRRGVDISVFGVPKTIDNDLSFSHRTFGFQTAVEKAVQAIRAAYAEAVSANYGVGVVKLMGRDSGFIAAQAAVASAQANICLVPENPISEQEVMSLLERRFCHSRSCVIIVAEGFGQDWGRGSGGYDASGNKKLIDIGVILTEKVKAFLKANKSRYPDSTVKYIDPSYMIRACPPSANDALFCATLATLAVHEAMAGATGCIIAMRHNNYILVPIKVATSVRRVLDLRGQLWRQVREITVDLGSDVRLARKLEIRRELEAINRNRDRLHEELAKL
Outline: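 Activity was normalized between 1x (1.25 nM) PFK wells as no inhibition and enzyme-free wells as full inhibition, from luminescence after ADP-Glo detection of ADP made from 0.5 mM F6P and 0.1 mM ATP over 45 min.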

[9] = Quantitative high throughput screen for delayed death inhibitors of the malarial parasite plastid, 96 hour incubation (AID 488745); note: series mostly up to about 29 µM; nearly all actives have a fitted effect of over 70% in size
Outline: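 P. falciparum carrying an integrated firefly luciferase reporter, grown in erythrocytes (2% hematocrit, 0.1% parasitemia final) in RPMI 1640/0.5% Albumax, was exposed to compound for 96 h (two generations) at 37 C, 5% CO2. Luminescence decrease indicated growth inhibition.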

[10] = biological target: Ubiquitin carboxyl-terminal hydrolase 2 (Homo sapiens) (UniProt O75604); assay: qHTS Validation Assay for Inhibitors of Ubiquitin-specific Protease USP2a Using CHOP2 as the Reporter (AID 463106)
Sequence of Ubiquitin carboxyl-terminal hydrolase 2 (Homo sapiens) (O75604 whole entry, looked up): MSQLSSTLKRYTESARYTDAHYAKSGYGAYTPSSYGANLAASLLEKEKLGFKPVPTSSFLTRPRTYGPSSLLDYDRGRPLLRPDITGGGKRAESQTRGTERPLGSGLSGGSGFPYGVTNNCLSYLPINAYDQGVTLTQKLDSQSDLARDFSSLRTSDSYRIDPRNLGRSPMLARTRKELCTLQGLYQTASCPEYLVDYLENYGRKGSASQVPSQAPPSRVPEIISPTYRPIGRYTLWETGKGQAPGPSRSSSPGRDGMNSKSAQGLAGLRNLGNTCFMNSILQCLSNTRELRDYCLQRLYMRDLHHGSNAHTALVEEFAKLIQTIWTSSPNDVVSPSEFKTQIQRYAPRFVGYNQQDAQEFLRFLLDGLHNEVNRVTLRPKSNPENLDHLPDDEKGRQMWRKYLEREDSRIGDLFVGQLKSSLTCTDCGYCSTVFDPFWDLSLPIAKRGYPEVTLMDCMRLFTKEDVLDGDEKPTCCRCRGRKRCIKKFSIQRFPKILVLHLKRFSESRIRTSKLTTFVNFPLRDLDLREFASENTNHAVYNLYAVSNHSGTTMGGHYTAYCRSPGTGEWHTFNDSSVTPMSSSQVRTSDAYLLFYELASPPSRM
Outline: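 USP2 core (10 nM final) was preincubated with compound 30 min at RT in pH 8.0 Tris/CaCl2/beta-ME/CHAPS buffer. Ub-CHOP2 and reporter substrate (25 nM final each) were then added, with fluorescence (Ex 485/Em 531) read after 60 min. Data were normalized to NEM full inhibition and fitted to concentration-response curves.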

Measured: Potency

CCN(CC)CCNC(=O)c1ccc(N)cc1
not listed: [10]
inactive: all other assays above

COc1ccc(Cc2nccc3cc(OC)c(OC)cc23)cc1OC
not listed: [4] | [6] | [9]
inactive: all other assays above

CC(=O)c1ccc(S(=O)(=O)NC(=O)NC2CCCCC2)cc1
inactive: all assays above

O=C(O)CCc1nc(-c2ccccc2)c(-c2ccccc2)o1
inactive: all assays above

CCN(CC)CCOC(=O)c1ccc(N)cc1
inactive: all assays above

CCN(CC)C(=O)c1ccc(O)c(OC)c1
inactive: all assays above

CC(C)NCC(O)COc1cccc2[nH]ccc12 (stereo not given)
not listed: [8]
inactive: all other assays above

COc1ccccc1N1CCN(CCCNc2cc(=O)n(C)c(=O)n2C)CC1
not listed: [8] | [9]
inactive: all other assays above

O=C1NC(=O)C(c2ccccc2)(c2ccccc2)N1
inactive: all assays above

C[N+](C)(C)CC(=O)O
not listed: [4] | [8] | [9]
inactive: all other assays above

CC1(C)CCC2=C(O1)c1ccccc1C(=O)C2=O
inactive: [2] | [10] | [5] | [7]

CN(C)CCC(c1ccccc1)c1ccccn1 (stereo not given)
inactive: all assays above

CCCCCN(C)CCC(O)(P(=O)(O)O)P(=O)(O)O
not listed: [4] | [9]
inactive: all other assays above

Cc1cccc(C)c1OCC(C)N (stereo not given)
not listed: [8]
inactive: all other assays above

O=c1cc(-c2ccc(O)cc2)oc2cc(O)cc(O)c12
inactive: [1] | [2] | [3] | [10] | [5] | [7]

CC(=O)N[C@@H](CS)C(=O)O
inactive: all assays above

Clc1ccc(C(c2ccc(Cl)cc2)n2cc[n+](CC(OCc3ccc(Cl)cc3Cl)c3ccc(Cl)cc3Cl)c2)cc1 (stereo not given)
inactive: [2] | [5] | [6] | [7]

CCN1CCC[C@H]1CNC(=O)c1cc(S(N)(=O)=O)ccc1OC
not listed: [8]
inactive: all other assays above
